We go through 23 molecules from PubChem BioAssay (NCATS).

Each structure is given as a SMILES string. Values joined by “and” are separate entries in the source; they are usually repeats but may differ in a detail not shown here. Equal values may be shown once. Inconclusive results are not listed. Active and inactive are the calls of the source. Unless noted, calls follow the shape of the dose curve; as a rule, active = well fitted cell-killing curve with a large enough effect; inconclusive = small, poorly fitted or top-dose-only effect, or effect the other way; inactive = flat fitted curve, though single readings scatter.

One assay in a line: qHTS assay for cell viability of HEK293 cells (AID 743288). Also: nearly all actives have a fitted effect of over 50% in size. Also: potency is read from the fitted curve at half-maximal effect. As to max response: % is scaled to controls: 0 for no effect and ±100 for the full control effect. The note with it: ATP luminescence (CellTiter-Glo), 18 h; max response: stronger effect = lower value. Summed up:
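Viable-cell counts were inferred from luciferase-based ATP content in HEK293 cells seeded at 2,000/well, pre-incubated ≥5 h, then dosed with DMSO-solubilised compounds for 18 h at 37 C.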
For the molecule `C[C@]12C=CC(=O)C=C1CC[C@H]1[C@@H]3C[C@@H](O)[C@](O)(C(=O)CO)[C@@]3(C)C[C@H](O)[C@@]12F`, the max response was -7.12% (inactive).

As for `C[C@]12CCC(=O)C=C1CC[C@@H]1[C@@H]2C(=O)C[C@@]2(C)[C@H]1CC[C@]2(O)C(=O)CO`, the max response was -1.33% (inactive).

As to `NC(=O)N1c2ccccc2C=Cc2ccccc21`, the max response is -11.6% (inactive) and -13.8% (inactive).

Turning to `COc1cc(Cc2cnc(N)nc2N)cc(OC)c1OC`, the max response was -2.08% (inactive).

Regarding `O=C(O)CCCCCCCC(=O)O`, the max response is -0.211% (inactive).

For `O=c1[nH]c(=O)n([C@H]2C[C@H](O)[C@@H](CO)O2)cc1Br`, the max response was -7.4% (inactive).

As to `CC(=O)Nc1nnc(S(N)(=O)=O)s1`, the max response is -6.47% (inactive).

With `COC(=O)[C@H]1[C@H]2C[C@@H]3c4[nH]c5cc(OC)ccc5c4CCN3C[C@H]2C[C@@H](OC(=O)c2cc(OC)c(OC)c(OC)c2)[C@@H]1OC`, the Potency is 39.8 µM (active).

Consider `CN=C(NC#N)NCCSCc1nc[nH]c1C`, for which the max response is -3.45% (inactive).

In the case of `NC(=Nc1ccccc1)Nc1ccccc1`, the max response was -13.7% (inactive) and -2.76% (inactive).

For the molecule `CC(=O)[C@@]1(O)CC[C@H]2[C@@H]3CCC4=CC(=O)CC[C@]4(C)[C@H]3CC[C@@]21C`, the max response is -17.3% (inactive).

`COc1ccc(CN(CCN(C)C)c2ccccn2)cc1`: the max response was -9.66% (inactive).

On to `Cc1ccc(S(=O)(=O)NC(=O)NN2CCCCCC2)cc1`, for which the max response was -0.908% (inactive).

`CC(C)(Oc1ccc(CCNC(=O)c2ccc(Cl)cc2)cc1)C(=O)O`: the max response was -0.154% (inactive).

For the molecule `CCCCOCCOCCOCc1cc2c(cc1CCC)OCO2`, the max response is -11.4% (inactive) and -13.4% (inactive).

As to `Nc1nc(N)c2nc(-c3ccccc3)c(N)nc2n1`, the Potency is 31.6 µM (active).

Take `CCCCNC(=O)NS(=O)(=O)c1ccc(C)cc1`: the max response is 2.43% (inactive) and -13.2% (inactive).

The next assay is described as follows: qHTS assay for cell viability of the p53RE-bla HCT-116 cell line (AID 743292). Also: % is scaled to controls: 0 for no effect and ±100 for the full control effect; nearly all actives have a fitted effect of over 55% in size. To be noted: p53RE-bla HCT-116 viability, ATP luminescence, 16 h; series mostly up to 95 µM. Summed up:
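Compound-exposed HCT-116 (p53RE-bla) cells, 4,000 per well, were kept 16 h at 37 C following a 5 h preincubation. Cell number was estimated from total ATP by CellTiter-Glo luminescence read after 30 min at room temperature.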
In the case of `C[C@]12C=CC(=O)C=C1CC[C@H]1[C@@H]3C[C@@H](O)[C@](O)(C(=O)CO)[C@@]3(C)C[C@H](O)[C@@]12F`, the molecule was called inactive.

As for `C[C@]12CCC(=O)C=C1CC[C@@H]1[C@@H]2C(=O)C[C@@]2(C)[C@H]1CC[C@]2(O)C(=O)CO`, the outcome was inactive.

Turning to `NC(=O)N1c2ccccc2C=Cc2ccccc21`, the result was inactive.

In the case of `COc1cc(Cc2cnc(N)nc2N)cc(OC)c1OC`, the molecule was called inactive.

Regarding `Nc1ncn([C@@H]2O[C@H](CO)[C@@H](O)[C@H]2O)c(=O)n1`, the outcome was inactive.

In the case of `O=C(O)CCCCCCCC(=O)O`, the molecule was called inactive.

For `O=c1[nH]c(=O)n([C@H]2C[C@H](O)[C@@H](CO)O2)cc1Br`, the molecule was called inactive.

Turning to `CC(=O)Nc1nnc(S(N)(=O)=O)s1`, the molecule was classed as inactive.

`COC(=O)[C@H]1[C@H]2C[C@@H]3c4[nH]c5cc(OC)ccc5c4CCN3C[C@H]2C[C@@H](OC(=O)c2cc(OC)c(OC)c(OC)c2)[C@@H]1OC`: the molecule was classed as inactive.

As for `CN=C(NC#N)NCCSCc1nc[nH]c1C`, the molecule was called inactive.

For the molecule `NC(=Nc1ccccc1)Nc1ccccc1`, the call was inactive.

In the case of `CC(=O)[C@@]1(O)CC[C@H]2[C@@H]3CCC4=CC(=O)CC[C@]4(C)[C@H]3CC[C@@]21C`, the result was inactive.

For the molecule `COc1ccc(CN(CCN(C)C)c2ccccn2)cc1`, the molecule was called inactive.

Take `Cc1ccc(S(=O)(=O)NC(=O)NN2CCCCCC2)cc1`: the molecule was called inactive.

Regarding `CC(C)(Oc1ccc(CCNC(=O)c2ccc(Cl)cc2)cc1)C(=O)O`, the call was inactive.

As to `CCCCOCCOCCOCc1cc2c(cc1CCC)OCO2`, the call was inactive.

On to `Nc1nc(N)c2nc(-c3ccccc3)c(N)nc2n1`, for which the molecule was classed as inactive.

Consider `CCCCNC(=O)NS(=O)(=O)c1ccc(C)cc1`, for which the outcome was inactive.

A further assay can be described thus: qHTS profiling for inhibitors of Plasmodium falciparum (3D7) proliferation (AID 743322; call rule not given here;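 also: infected erythrocytes exposed to compound for 72 h before lysis; 100% = DMSO vehicle wells and 0% = 0.29 µM artemisinin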). To be noted: P. falciparum 3D7 proliferation; at 28.7 µM (top of the series) unless noted. Summed up:
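Parasite DNA was quantified by SYBR Green I fluorescence (ex 485, em 535 nm) after overnight lysis in saponin/Triton buffer at room temperature. Cultures at 0.3% parasitemia and 2.5% hematocrit were first exposed to compound for 72 h at 37 C; signals were normalised to artemisinin (0.29 uM) and vehicle wells.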
(In general: qHTS replaces the single test concentration by a dilution series.)
On to `CN(C)CC/C=C1\c2ccccc2COc2ccccc21`, for which the remaining parasite growth % (stronger effect = lower value) is 96.2% [at 9.63 µM].

Regarding `Cc1cccc(C)c1NC(=O)C(C)N` (configuration not stated), the remaining parasite growth % (stronger effect = lower value) worked out at 92.4% [at 9.63 µM].

On to `COCC(=O)O[C@]1(CCN(C)CCCc2nc3ccccc3[nH]2)CCc2cc(F)ccc2[C@@H]1C(C)C`, for which the remaining parasite growth % (stronger effect = lower value) is -2.7%.

On to `Nc1ncn([C@@H]2O[C@H](CO)[C@@H](O)[C@H]2O)c(=O)n1`, for which the remaining parasite growth % (stronger effect = lower value) is 103%.

In the case of `CN1C[C@H](C(=O)N[C@]2(C)O[C@@]3(O)[C@@H]4CCCN4C(=O)[C@H](Cc4ccccc4)N3C2=O)C[C@@H]2c3cccc4[nH]cc(c34)C[C@H]21`, the remaining parasite growth % (stronger effect = lower value) was -0.39%.

Regarding `CNCCC(Oc1ccccc1OC)c1ccccc1` (configuration not stated), the remaining parasite growth % (stronger effect = lower value) was 104%.

A further assay can be described thus: qHTS profiling for inhibitors of Plasmodium falciparum (DD2) proliferation (AID 743323; call rule not given here). To be noted: lower = more inhibition; at 28.7 µM (top of the series) unless noted. Summed up: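 SYBR Green fluorescence (ex 485, em 535 nm) of lysed cultures gives parasite DNA content; wells normalized to artemisinin (0.29 uM) and DMSO controls. Infected red cells: 0.3% parasitemia, 2.5% hematocrit, 72 h, 37 C.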
With `CN(C)CC/C=C1\c2ccccc2COc2ccccc21`, the activity, percent of control was determined as 49.5% [at 9.63 µM].

As to `Cc1cccc(C)c1NC(=O)C(C)N` (configuration not stated), the activity, percent of control worked out at 99.5% [at 9.63 µM].

With `COCC(=O)O[C@]1(CCN(C)CCCc2nc3ccccc3[nH]2)CCc2cc(F)ccc2[C@@H]1C(C)C`, the activity, percent of control was -0.639%.

For `Nc1ncn([C@@H]2O[C@H](CO)[C@@H](O)[C@H]2O)c(=O)n1`, the activity, percent of control came to 121%.

Turning to `CN1C[C@H](C(=O)N[C@]2(C)O[C@@]3(O)[C@@H]4CCCN4C(=O)[C@H](Cc4ccccc4)N3C2=O)C[C@@H]2c3cccc4[nH]cc(c34)C[C@H]21`, the activity, percent of control was determined as 0.0095%.

Turning to `CNCCC(Oc1ccccc1OC)c1ccccc1` (configuration not stated), the activity, percent of control was 48%.
